# Test results from ChEMBL document CHEMBL1961873, “Compounds: GSK PKIS; Assays: Nanosyn kinase panel” (2012).
# Legend:
# [1] = target: Tyrosine-protein kinase receptor UFO (Homo sapiens) (UniProt P30530); conditions: at 1 µM
# [2] = target: Tyrosine-protein kinase Blk (Homo sapiens) (UniProt P51451); conditions: at 0.1 µM
# [3] = target: Tyrosine-protein kinase Blk (Homo sapiens) (UniProt P51451); conditions: at 1 µM
# [4] = target: T1, Cytoplasmic tyrosine-protein kinase BMX (Homo sapiens) (UniProt P51813); conditions: at 0.1 µM
# T1 sequence (whole entry): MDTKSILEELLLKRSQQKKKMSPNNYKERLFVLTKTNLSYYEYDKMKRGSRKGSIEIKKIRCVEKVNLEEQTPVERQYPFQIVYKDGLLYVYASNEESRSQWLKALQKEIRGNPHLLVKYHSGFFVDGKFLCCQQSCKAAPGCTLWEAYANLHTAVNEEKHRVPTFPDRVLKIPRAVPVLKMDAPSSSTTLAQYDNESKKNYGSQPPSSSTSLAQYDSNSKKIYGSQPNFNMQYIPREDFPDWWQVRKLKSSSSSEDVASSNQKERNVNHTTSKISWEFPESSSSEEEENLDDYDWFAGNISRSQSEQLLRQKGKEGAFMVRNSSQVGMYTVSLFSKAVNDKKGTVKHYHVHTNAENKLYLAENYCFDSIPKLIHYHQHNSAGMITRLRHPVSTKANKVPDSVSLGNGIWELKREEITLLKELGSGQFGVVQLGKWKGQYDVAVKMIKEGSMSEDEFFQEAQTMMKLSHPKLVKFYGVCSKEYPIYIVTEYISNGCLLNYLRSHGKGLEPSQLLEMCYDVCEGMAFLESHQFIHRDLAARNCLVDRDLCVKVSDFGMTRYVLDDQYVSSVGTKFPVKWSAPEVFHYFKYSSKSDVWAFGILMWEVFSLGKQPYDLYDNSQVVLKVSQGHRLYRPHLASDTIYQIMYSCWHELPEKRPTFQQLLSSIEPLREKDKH
# [5] = target: T1, Cytoplasmic tyrosine-protein kinase BMX (Homo sapiens); conditions: at 1 µM
# [6] = target: Protein-tyrosine kinase 6 (Homo sapiens) (UniProt Q13882); conditions: at 0.1 µM
# Chain of Protein-tyrosine kinase 6 (Homo sapiens) (Q13882 whole entry, looked up): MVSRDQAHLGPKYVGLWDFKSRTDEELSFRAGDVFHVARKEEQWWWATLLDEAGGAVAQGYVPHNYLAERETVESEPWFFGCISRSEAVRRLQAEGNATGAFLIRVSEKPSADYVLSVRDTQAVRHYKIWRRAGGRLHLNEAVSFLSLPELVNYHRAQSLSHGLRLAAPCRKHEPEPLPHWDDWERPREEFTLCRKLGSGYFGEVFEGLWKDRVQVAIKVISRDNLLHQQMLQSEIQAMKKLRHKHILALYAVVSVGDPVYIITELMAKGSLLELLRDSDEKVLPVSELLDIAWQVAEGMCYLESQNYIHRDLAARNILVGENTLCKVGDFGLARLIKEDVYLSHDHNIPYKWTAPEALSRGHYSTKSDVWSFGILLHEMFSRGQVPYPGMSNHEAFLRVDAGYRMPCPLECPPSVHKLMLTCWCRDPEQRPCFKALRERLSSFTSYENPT
# [7] = target: Protein-tyrosine kinase 6 (Homo sapiens) (UniProt Q13882); conditions: at 1 µM
# [8] = target: Tyrosine-protein kinase BTK (Homo sapiens) (UniProt Q06187); conditions: at 0.1 µM
# Chain of Tyrosine-protein kinase BTK (Homo sapiens) (Q06187 whole entry): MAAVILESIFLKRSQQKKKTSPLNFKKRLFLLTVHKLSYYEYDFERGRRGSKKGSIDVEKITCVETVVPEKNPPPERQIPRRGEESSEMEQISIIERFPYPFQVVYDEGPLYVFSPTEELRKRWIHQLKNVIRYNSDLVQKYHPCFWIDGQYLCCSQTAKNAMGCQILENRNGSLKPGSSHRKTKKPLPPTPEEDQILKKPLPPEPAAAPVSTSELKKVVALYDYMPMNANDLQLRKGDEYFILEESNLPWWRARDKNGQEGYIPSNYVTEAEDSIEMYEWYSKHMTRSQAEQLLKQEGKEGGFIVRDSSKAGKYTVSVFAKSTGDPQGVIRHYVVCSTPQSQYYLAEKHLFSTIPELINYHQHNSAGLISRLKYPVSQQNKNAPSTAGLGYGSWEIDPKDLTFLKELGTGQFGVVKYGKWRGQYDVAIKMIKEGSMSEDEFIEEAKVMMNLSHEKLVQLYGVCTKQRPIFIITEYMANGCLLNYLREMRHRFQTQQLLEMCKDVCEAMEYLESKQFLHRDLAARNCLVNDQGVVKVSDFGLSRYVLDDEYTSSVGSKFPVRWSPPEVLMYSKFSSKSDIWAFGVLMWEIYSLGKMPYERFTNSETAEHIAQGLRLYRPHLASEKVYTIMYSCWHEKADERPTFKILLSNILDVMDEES
# [9] = target: Tyrosine-protein kinase BTK (Homo sapiens) (UniProt Q06187); conditions: at 1 µM
# [10] = target: Tyrosine-protein kinase CSK (Homo sapiens) (UniProt P41240); conditions: at 0.1 µM
# Chain of Tyrosine-protein kinase CSK (Homo sapiens) (P41240 2-450 limits assumed): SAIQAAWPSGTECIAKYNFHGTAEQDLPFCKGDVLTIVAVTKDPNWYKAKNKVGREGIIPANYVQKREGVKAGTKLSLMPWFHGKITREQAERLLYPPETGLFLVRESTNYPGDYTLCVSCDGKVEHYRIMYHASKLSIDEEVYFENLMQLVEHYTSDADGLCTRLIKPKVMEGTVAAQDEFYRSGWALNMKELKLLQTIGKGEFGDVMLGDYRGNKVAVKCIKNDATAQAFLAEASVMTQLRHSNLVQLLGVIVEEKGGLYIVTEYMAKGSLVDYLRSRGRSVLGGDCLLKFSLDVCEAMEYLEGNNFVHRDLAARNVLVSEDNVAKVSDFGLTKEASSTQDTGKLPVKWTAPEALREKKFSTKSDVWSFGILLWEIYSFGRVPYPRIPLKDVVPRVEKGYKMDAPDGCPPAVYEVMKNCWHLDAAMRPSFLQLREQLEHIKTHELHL
# [11] = target: Tyrosine-protein kinase CSK (Homo sapiens) (UniProt P41240); conditions: at 1 µM
# [12] = target: T2, Discoidin domain-containing receptor 2 (Homo sapiens) (UniProt Q16832); conditions: at 0.1 µM
# T2 sequence (whole entry): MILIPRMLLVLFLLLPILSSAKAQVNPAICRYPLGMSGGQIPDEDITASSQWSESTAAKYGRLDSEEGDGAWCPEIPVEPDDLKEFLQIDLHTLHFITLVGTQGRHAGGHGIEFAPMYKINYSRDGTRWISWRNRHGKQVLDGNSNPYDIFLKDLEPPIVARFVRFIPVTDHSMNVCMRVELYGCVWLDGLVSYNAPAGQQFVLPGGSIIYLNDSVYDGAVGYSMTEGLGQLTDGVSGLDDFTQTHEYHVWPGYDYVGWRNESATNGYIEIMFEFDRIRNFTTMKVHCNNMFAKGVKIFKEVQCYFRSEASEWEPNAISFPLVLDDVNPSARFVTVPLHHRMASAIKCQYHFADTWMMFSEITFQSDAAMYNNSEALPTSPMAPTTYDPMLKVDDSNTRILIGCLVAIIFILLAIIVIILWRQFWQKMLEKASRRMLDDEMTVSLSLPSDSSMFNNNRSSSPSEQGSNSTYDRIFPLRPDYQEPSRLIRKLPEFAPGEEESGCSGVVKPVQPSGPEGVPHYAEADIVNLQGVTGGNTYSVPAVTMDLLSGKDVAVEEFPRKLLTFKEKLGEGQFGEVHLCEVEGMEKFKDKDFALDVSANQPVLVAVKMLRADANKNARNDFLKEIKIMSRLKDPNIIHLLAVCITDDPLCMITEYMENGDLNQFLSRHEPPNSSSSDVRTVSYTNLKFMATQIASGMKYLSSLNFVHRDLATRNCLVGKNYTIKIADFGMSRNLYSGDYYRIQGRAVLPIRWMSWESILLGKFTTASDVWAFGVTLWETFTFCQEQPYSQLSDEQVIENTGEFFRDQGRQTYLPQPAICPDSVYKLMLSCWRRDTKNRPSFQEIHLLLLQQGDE
# [13] = target: T2, Discoidin domain-containing receptor 2 (Homo sapiens); conditions: at 1 µM
# [14] = target: Epidermal growth factor receptor (Homo sapiens) (UniProt P00533); conditions: at 0.1 µM
# [15] = target: Epidermal growth factor receptor (Homo sapiens) (UniProt P00533); conditions: at 1 µM
# [16] = tested on: Epidermal growth factor receptor (Homo sapiens), P00533 [L858R]; conditions: at 0.1 µM
# Chain of Epidermal growth factor receptor (Homo sapiens), P00533 [L858R] (P00533 whole entry L858R): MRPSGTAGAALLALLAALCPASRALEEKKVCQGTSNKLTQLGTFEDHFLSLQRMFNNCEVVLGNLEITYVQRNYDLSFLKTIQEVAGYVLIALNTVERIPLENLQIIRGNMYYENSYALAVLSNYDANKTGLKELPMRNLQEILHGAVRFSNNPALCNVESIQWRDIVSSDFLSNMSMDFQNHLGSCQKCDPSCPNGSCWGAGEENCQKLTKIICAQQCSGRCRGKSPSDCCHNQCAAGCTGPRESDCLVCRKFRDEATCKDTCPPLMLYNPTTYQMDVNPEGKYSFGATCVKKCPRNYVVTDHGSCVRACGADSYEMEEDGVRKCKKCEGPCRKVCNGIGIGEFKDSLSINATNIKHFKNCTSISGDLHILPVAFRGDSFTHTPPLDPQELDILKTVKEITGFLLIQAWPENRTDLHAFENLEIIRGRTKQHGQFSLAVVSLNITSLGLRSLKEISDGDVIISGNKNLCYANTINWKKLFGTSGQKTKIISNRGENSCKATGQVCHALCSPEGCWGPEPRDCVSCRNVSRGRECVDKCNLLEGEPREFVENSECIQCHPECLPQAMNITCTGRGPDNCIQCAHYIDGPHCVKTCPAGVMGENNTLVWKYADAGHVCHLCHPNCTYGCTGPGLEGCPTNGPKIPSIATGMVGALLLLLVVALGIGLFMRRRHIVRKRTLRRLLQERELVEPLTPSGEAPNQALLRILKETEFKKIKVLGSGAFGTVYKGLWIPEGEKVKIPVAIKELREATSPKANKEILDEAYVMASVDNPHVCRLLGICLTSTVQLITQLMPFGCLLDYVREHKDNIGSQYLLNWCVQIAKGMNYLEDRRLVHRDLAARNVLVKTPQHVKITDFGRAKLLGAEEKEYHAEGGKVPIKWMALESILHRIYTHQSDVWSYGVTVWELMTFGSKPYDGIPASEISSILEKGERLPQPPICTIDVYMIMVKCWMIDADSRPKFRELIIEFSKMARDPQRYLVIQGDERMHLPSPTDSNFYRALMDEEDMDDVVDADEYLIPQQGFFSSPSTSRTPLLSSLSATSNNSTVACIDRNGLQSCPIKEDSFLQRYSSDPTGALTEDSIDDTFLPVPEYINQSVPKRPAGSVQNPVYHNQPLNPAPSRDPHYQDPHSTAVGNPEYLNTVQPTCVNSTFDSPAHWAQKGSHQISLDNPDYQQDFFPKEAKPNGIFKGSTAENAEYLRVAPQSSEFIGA
# [17] = tested on: Epidermal growth factor receptor (Homo sapiens), P00533 [L858R]; conditions: at 1 µM
# [18] = tested on: Epidermal growth factor receptor (Homo sapiens), P00533 [L861Q]; conditions: at 0.1 µM
# [19] = tested on: Epidermal growth factor receptor (Homo sapiens), P00533 [L861Q]; conditions: at 1 µM
# [20] = tested on: Epidermal growth factor receptor (Homo sapiens), P00533 [T790M]; conditions: at 0.1 µM
# Chain of Epidermal growth factor receptor (Homo sapiens), P00533 [T790M] (P00533 whole entry T790M): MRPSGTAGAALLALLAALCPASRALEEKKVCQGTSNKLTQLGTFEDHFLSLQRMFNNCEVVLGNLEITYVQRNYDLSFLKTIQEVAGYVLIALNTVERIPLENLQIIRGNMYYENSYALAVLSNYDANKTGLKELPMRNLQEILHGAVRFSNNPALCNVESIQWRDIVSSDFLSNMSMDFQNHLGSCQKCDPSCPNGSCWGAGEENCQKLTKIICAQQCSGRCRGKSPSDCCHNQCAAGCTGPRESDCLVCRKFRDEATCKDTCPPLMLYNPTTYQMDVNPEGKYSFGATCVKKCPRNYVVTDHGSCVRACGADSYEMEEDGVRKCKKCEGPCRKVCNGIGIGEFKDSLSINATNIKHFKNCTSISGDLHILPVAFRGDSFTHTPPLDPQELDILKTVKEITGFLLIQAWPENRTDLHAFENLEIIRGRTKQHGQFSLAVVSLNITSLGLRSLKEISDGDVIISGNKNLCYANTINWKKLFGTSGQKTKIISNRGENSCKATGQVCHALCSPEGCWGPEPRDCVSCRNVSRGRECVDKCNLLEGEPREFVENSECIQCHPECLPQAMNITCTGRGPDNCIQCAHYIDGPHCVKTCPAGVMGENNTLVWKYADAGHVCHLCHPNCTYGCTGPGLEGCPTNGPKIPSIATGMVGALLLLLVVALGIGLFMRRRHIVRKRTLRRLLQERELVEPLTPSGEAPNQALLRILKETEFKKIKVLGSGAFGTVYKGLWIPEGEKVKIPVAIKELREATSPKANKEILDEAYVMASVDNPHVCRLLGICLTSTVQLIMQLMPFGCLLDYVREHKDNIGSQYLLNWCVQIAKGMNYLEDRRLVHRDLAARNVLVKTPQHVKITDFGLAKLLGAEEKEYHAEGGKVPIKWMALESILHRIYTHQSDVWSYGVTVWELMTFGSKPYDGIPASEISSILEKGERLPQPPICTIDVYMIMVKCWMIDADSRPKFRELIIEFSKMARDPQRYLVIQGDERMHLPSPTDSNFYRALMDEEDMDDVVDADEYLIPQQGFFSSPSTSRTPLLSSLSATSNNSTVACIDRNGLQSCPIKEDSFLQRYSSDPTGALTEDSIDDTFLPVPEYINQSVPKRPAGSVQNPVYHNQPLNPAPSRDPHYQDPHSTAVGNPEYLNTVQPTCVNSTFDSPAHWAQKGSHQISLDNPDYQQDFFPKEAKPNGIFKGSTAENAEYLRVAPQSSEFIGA
# Chain of Tyrosine-protein kinase receptor UFO (Homo sapiens) (P30530 whole entry): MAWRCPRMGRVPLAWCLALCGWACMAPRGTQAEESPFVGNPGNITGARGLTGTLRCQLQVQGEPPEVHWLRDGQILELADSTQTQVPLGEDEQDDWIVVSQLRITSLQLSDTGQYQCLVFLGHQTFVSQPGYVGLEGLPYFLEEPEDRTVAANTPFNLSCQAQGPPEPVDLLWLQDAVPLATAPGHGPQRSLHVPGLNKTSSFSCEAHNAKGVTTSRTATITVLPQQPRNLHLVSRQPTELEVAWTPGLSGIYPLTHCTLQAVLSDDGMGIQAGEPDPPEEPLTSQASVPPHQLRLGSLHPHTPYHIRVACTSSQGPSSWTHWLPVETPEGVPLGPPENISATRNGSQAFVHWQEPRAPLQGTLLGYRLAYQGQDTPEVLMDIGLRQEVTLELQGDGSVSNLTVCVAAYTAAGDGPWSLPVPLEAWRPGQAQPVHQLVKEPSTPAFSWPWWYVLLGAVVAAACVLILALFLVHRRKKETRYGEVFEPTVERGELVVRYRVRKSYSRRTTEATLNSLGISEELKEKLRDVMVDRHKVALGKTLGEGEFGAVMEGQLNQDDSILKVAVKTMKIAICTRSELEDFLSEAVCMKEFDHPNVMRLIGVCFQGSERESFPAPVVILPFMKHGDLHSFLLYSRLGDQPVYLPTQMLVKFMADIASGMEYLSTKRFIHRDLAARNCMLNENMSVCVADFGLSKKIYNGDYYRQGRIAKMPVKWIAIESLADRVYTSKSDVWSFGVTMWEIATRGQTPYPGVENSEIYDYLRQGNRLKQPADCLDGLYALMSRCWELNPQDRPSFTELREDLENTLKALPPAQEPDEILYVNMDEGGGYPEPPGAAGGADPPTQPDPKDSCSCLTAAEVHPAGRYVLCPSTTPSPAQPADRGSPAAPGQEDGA
SMILES,inhibition [1] [%],inhibition [2] [%],inhibition [3] [%],inhibition [4] [%],inhibition [5] [%],inhibition [6] [%],inhibition [7] [%],inhibition [8] [%],inhibition [9] [%],inhibition [10] [%],inhibition [11] [%],inhibition [12] [%],inhibition [13] [%],inhibition [14] [%],inhibition [15] [%],inhibition [16] [%],inhibition [17] [%],inhibition [18] [%],inhibition [19] [%],inhibition [20] [%]
COc1cc2ncnc(Nc3ccc4c(cnn4Cc4ccccc4)c3)c2cc1OC,-3.18,13.9,60.8,3.73,23.4,13.1,53.2,4.09,29.1,11.1,58.2,1.74,1.78,87.2,84.7,72.5,94.4,55.8,84.8,8.65
COc1cc(/C=N/Nc2ncnc3c2cnn3C(C)C)ccc1O,-0.23,4.73,45,2.71,17.1,1.02,4.8,-0.92,0.84,0.38,-1.57,-0.03,-1.45,6.39,9.9,3.23,12.2,2.56,3.26,0.17
[O-][S+]1CCN(Cc2ccc(-c3ccc4ncnc(Nc5ccc(OCc6ccccc6)c(Cl)c5)c4c3)o2)CC1,0.46,-0.34,6.7,0.31,2.05,0.38,11,-1.44,-0.83,-0.03,1.54,0.28,1.54,–,–,–,–,–,–,–
Nc1nccc(C#Cc2cncnc2Nc2ccc(OCc3cccc(F)c3)c(Cl)c2)n1,1.72,3.54,5.98,1.74,8.65,4.52,3.74,0.96,7.04,10.2,3.09,1.14,4.7,–,–,–,–,–,–,–
Cc1nc(-c2ccccc2)n2nc(NCCCN3CCOCC3)ncc12,-0.92,2.04,4.14,3.56,5.57,-2.39,2.23,0.19,0.66,-0.24,1.69,1.13,1.28,5.65,7.11,1.69,4.22,0.9,1.99,-0.64
CCn1c(-c2nonc2N)nc2ccc(F)cc21,-5.29,3.96,4.5,5.08,6.05,4.83,8.38,0.19,-0.49,5.53,8.91,0.92,4.58,12.1,13.4,4.05,12.7,4.88,8.61,3
COc1cccc(-n2nc(C)c3c(N/N=C(\C)c4ccncc4)ncnc32)c1,0.56,-0.21,1.02,1.51,3.74,-1.24,-0.15,0.11,-0.4,-0.83,0.42,0.8,0.38,1.03,2.43,-0.3,1.45,-0.04,0.7,-1.78
